Test results taken from PubChem BioAssay AID434970 (Sanford-Burnham Center for Chemical Genomics, 2010).
The whole screen tested about 11,000 compounds, of which about 310 (2.8%) were called active. No stated cut-off is given here; in the data, active means activity change below about -85%; inactive means the rest. The list comes from a sample in which actives are over-represented; it also holds similar structures and randomly drawn compounds.

system: intestinal alkaline phosphatase [Mus musculus]; test: activators of mouse IAP, confirmation, biochemical, luminescence, single concentration (AID 434970); details: purified mouse IAP, CDP-Star luminescence, 30 min, at 10 µM; activation factor: measured here: IAP activation factor, stronger effect = higher value; activity change, negative = activation: stronger effect = lower value

SMILES	activation factor	activity change, negative = activation
Cc1ccc(NC(=O)NC2(C(=O)NCc3ccccc3)CCCCC2)cc1	2.31	-131% (active)
O=C(NCC1CCN(Cc2ccccc2F)CC1)Nc1cccc(Br)c1	2.05	-105% (active)
O=C(Nc1ccccc1)Nc1nc(-c2ccc(F)c(F)c2)cs1	1.75	-75.4% (inactive)
Cc1sc2nc(CN3CCOCC3)nc(NS(=O)(=O)c3ccc4c(c3)OCCO4)c2c1C	0.956	4.4% (inactive)
CC(C)C(OC(=O)c1ccco1)C(=O)NC1CCCCC1 (stereo unspecified)	0.964	3.65% (inactive)
CSCCC(NC(=O)c1ccc(=O)n(C)n1)c1nc2ccccc2[nH]1 (stereo unspecified)	0.931	6.9% (inactive)
CC(C)C(=O)Nc1cccc(C(=O)Nc2ccc3c(c2)OCO3)c1	0.972	2.8% (inactive)
Cc1ccc(S(=O)(=O)N2CCC(C(=O)N[C@@H](C)C(=O)NC3CCCCC3)CC2)cc1	1.09	-8.65% (inactive)
CCNC(=O)COc1cc(C)c(Cl)c(C)c1	1	-0.4% (inactive)
O=C(NCCc1ccc(Cl)cc1)Nc1cccc(Cl)c1	1.92	-92.5% (inactive)
CCC(C)NC(=O)Nc1ccc2c(c1)N(C)C(=O)c1ccccc1S2 (stereo unspecified)	2	-100% (active)
C=C(C)c1cccc(C(C)(C)NC(=O)NC(c2ccccc2)c2ccc(OC)cc2)c1 (stereo unspecified)	4.59	-359% (active)
COc1ccc(CC(NC(C)=O)C(=O)NC2CCN(C(=O)c3cnccn3)CC2)cc1 (stereo unspecified)	0.93	7% (inactive)
COc1cc(NC(=O)NCC2CCN(Cc3ccc(C)cc3)CC2)cc(OC)c1OC	1.88	-88.3% (inactive)
Cc1cc(C)nc(SCc2nnc(SCC(=O)Nc3ccccc3C)n2Cc2ccco2)n1	0.974	2.65% (inactive)
CCOC(=O)CCc1c(C)c(C#N)c2nc3ccccc3n2c1-n1cnc2ccccc21	1.02	-1.8% (inactive)
CCN(c1ccccc1)S(=O)(=O)c1ccc(NCC2COc3ccccc3O2)nc1 (stereo unspecified)	1.29	-28.6% (inactive)
CC(C)CCNC(=O)Nc1ccc2c(c1)N(C)C(=O)CS2	1.53	-52.8% (inactive)
O=C(O)C1=C(C(=O)Nc2ccc(F)c(Cl)c2)CCCC1	0.98	2% (inactive)
COc1ccc(C2CC(c3ccccc3Br)=NN2c2ccc(S(N)(=O)=O)cc2)cc1 (stereo unspecified)	1.27	-26.8% (inactive)
CN1C(=O)CSc2ccc(NC(=O)NCCC3=CCCCC3)cc21	2.22	-122% (active)
COc1ccc(CN2C3CCCC2CC(NC(=O)Nc2cccc(C)c2)C3)cc1 (stereo unspecified)	10.5	-954% (active)
FC(F)(F)c1cccc(NC(=S)NCc2ccccc2)c1	1.69	-69.2% (inactive)
C[C@H](CO)N1C[C@H](C)[C@@H](CN(C)C(=O)Nc2ccccc2)Oc2ccc(NC(=O)Nc3ccc4c(c3)OCO4)cc2C1=O	2.17	-117% (active)
COc1ccccc1NS(=O)(=O)c1cccc(NC(=O)Nc2ccc(Cl)cc2)c1	1.92	-92.2% (active)
NC(=O)CSc1nnc(-c2ccncc2)n1CCc1ccccc1	1.05	-5.05% (inactive)
N#CCCn1c(=S)[nH]c2ccccc21	0.98	2% (inactive)

SMILES	activation factor	activity change, negative = activation
CCCC(=O)NC(=S)Nc1ccccc1C(F)(F)F	0.974	2.55% (inactive)
CC(=O)c1ccc(NC(=O)N2CCN(c3cccc(Cl)c3)CC2)cc1	1.08	-7.6% (inactive)
O=S1(=O)c2ccccc2OC(COCc2ccccc2)CN1Cc1ccccc1 (stereo unspecified)	1.13	-13.2% (inactive)
OCCN1CCN(C(=S)c2ccc(Cl)c(Cl)c2)CC1	0.845	15.5% (inactive)
CCOC(=O)/C(C#N)=C\c1ccco1	1.12	-11.7% (inactive)
CCOC(=O)c1cccc(NC(=O)Nc2cc(OC)ccc2OC)c1	1.69	-68.8% (inactive)
C#CCOCCOCCOCCNc1nc(N2CCN(C(=O)CCCCCCCCCCNC(=O)[C@H]([C@@H](C)CC)n3cc(CCCCCN)nn3)CC2)nc(N2CCN(C(=O)CCCCCCCCCCNC(=O)[C@@H]([C@H](C)CC)n3cc(CCCCCN)nn3)CC2)n1	6.79	-579% (active)
CC(C)N(C(=O)[C@H]1C[C@H](CC(=O)NC(C)(C)C)C(=O)N2CCc3c([nH]c4cc(-c5ccco5)ccc34)[C@]12C)C(C)C	1.09	-9% (inactive)
O=C(CSc1ncn[nH]1)NCCc1ccccc1	1.1	-10.3% (inactive)
C#CCOCCOCCOCCNc1nc(N2CCN(C(=O)CCCCCCCCCCNC(=O)[C@@H](CCSC)n3cc(CCO)nn3)CC2)nc(N2CCN(C(=O)CCCCCCCCCCNC(=O)[C@H](CCCN=C(N)N)n3cc(C[C@@H](C)CC)nn3)CC2)n1	8.61	-761% (active)
COc1ccc(C2CC(c3ccc(Cl)cc3)=NN2c2ccc(S(N)(=O)=O)cc2)cc1 (stereo unspecified)	1.6	-59.8% (inactive)
Cc1cccc(CN2CCC(CNC(=O)CCNC(=O)Cn3ccc4ccccc4c3=O)CC2)c1	0.974	2.6% (inactive)
CCOC(=O)C1=CN(Cc2cccc(-c3ccc4c(c3)OCO4)c2)S(=O)(=O)N(C)C1C (stereo unspecified)	1	-0.3% (inactive)
Fc1ccc(CNC(=S)Nc2cccc(C(F)(F)F)c2)cc1	1.28	-27.5% (inactive)
CCOC(=O)c1ccc(NC(=O)NC2CCN(CC(=O)NCc3ccc4c(c3)OCO4)CC2)cc1	1.61	-60.6% (inactive)
COc1cccc(NC(=O)CC2COc3ccccc3O2)c1 (stereo unspecified)	1.15	-15% (inactive)
CCN1C(=O)[C@H]2[C@H]3CN=C(SC)N3[C@@](CC)(C(=O)OC)[C@H]2C1=O	0.957	4.3% (inactive)
CC(NC(=S)NC1CCC(C(C)(C)C)CC1)c1ccccc1 (stereo unspecified)	1.7	-69.9% (inactive)
N#Cc1c2c(c(NCc3cccnc3)n3c1nc1ccccc13)CCC2	0.779	22.1% (inactive)
Cc1onc(-c2ccccc2)c1C(=O)NCc1ccccn1	0.956	4.35% (inactive)
O=C(O)CC(c1cccc(Cl)c1)n1cccc1 (stereo unspecified)	0.964	3.65% (inactive)
CC1=C(C(N)=O)C(c2cccnc2)n2nc(-c3cccc(Cl)c3)nc2N1 (stereo unspecified)	0.96	4% (inactive)
CC1CCCN(C(=O)C2(NC(=O)Nc3cccc(F)c3)CCCCC2)C1 (stereo unspecified)	1.81	-81.1% (inactive)
Cc1ccc(C(=O)N2CCOCC2)cc1Cl	0.984	1.65% (inactive)
Cc1ccc(NC(=O)C2CC(=O)n3c(nc4ccccc43)N2)cc1Cl (stereo unspecified)	2.25	-125% (active)
CCCn1ncc(CN2CCC(C(=O)Nc3cccc(-c4cccc(F)c4)c3)CC2)c1C	5.28	-428% (active)
